TDP1 cell CPT: growth inhibition of DT40 Tdp1-/-;hTDP1 cells with camptothecin (screen for TDP1 inhibitors) | chicken DT40 Tdp1-/-;hTDP1 cells + 20 nM CPT, ATP luminescence, 48 h | Potency, µM (series often up to 46.2 µM), usual class: inhibitors | 12% of 420,000 active | AID 686979; also: nearly all actives have a fitted effect of over 55% in size
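Cell growth measured by CellTiter-Glo luminescence after a minimum 48 h, 37 C compound exposure with 20 nM CPT in Tdp1-knockout DT40 cells stably expressing hTDP1, seeded 400/well; qHTS titration format.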
ELG1 repair inh: inhibitors of ELG1-dependent DNA repair in HEK293T cells. HEK293T ELG1-luciferase reporter, luminescence, 16 h; DNA damage induced by 5-fluorouridine. 2.3% of 330,000 active. AID 504467. Potency, µM (highest dose often 46.1 µM), most hits filed as inhibitors; also: nearly all actives have a fitted effect of over 55% in size
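5-Fluorouridine DNA damage + compound/DMSO, 2,000 cells/well, 16 h, 37 °C/5% CO2. ONE-Glo, 30 min RT, luminescence. Readout = decrease in reporter signal.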
VP16 counter: counter-screen for ROR gamma inhibitors: Gal4-VP16 reporter; Drosophila S2 Gal4-VP16 UAS-luciferase, luminescence, 20 h; Potency, µM (top dose mostly 53.6 µM), actives largely listed as inhibitors; 3.5% of 310,000 active; AID 2546;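 also: Gal4-VP16 expression switched on by copper sulfate through the metallothionein promoter; nearly all actives have a fitted effect of over 50% in size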
DT40 TDP1 no CPT: qHTS for Inhibitors of human tyrosyl-DNA phosphodiesterase 1 (TDP1): qHTS in cells in absence of CPT | DT40 Tdp1-/- hTDP1 cells, no CPT, ATP luminescence, 48 h | Potency, µM (titrated, usually from 46.2 µM), actives largely listed as inhibitors | 15% of 420,000 active | AID 686978, 2013; also: nearly all actives have a fitted effect of over 55% in size
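A cellular qHTS used chicken DT40 cells lacking endogenous Tdp1 but carrying stably transfected human TDP1. Compounds were applied without camptothecin, and cell growth kinetics were judged by ATP-dependent luminescence after ≥48 hr.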
RORg inh: blocks mouse ROR gamma transcriptional activity; Drosophila S2 Gal4-RORgamma UAS-luciferase reporter, 20 h; Potency, µM (titrated, usually from 53.6 µM), usual class: inhibitors; P51450; 5.4% of 310,000 active; also: nearly all actives have a fitted effect of over 60% in size
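Schneider cells (Drosophila), stable Gal4 DBD–ROR gamma + UAS-luc; 1 hr cmpd preincubation; Cu2+ induction 700 uM final; 20 hr ambient; luminescence.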
ALOX12 inh: inhibitors of human 12S-lipoxygenase ALOX12 | P18054 | purified 12hLO, xylenol orange hydroperoxide absorbance | Potency, µM (series often up to 108 µM), most hits filed as inhibitors | 1.1% of 580,000 active | AID 1671190
Target sequence (P18054 whole entry, looked up): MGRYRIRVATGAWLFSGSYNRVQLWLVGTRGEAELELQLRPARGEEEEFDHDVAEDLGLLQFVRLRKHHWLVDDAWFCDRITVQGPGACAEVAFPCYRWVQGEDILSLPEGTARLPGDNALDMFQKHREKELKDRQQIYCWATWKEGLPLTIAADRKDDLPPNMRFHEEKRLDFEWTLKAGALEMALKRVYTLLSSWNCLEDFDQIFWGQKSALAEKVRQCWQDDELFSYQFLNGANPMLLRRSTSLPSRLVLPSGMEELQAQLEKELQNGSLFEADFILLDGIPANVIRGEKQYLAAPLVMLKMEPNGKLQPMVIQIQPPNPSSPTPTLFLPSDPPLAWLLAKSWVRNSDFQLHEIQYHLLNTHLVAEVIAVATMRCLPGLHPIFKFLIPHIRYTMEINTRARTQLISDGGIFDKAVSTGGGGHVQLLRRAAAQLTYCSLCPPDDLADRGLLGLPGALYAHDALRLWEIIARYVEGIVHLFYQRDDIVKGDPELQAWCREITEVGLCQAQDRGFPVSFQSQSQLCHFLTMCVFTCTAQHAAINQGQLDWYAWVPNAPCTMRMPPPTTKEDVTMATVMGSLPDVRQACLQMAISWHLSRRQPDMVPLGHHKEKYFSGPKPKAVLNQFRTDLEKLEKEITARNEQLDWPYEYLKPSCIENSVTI
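Purified human 12hLO (150 nM final) in 25 mM Hepes, 0.01% Triton X-100, pH 7.0 was preincubated 15 min at room temperature with compound. Then 40 uM arachidonic acid was added, 30 min. Hydroperoxide was read by Fe-XO absorbance ratio 573/405 nm.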
Of the large screens only hits and unclear results are named; the others gave an inactive call; ! = a repeat was not active. Rows were chosen to be rich in hits. Some 15% of all compounds tested hit in one or more screens of this group. Calls follow the shape of the dose curve; as a rule, active = well fitted curve in the direction sought with a large enough effect; inconclusive = small, poorly fitted or top-dose-only effect, or another doubt; inactive = no such curve, though single readings can be large; an effect the other way counts as inactive or inconclusive.

COc1ccccc1Cn1c(C(C)NC(=O)OCc2ccccc2)nc2cccnc21 (configuration not stated)	none (no result: TDP1 cell CPT, ELG1 repair inh, VP16 counter, DT40 TDP1 no CPT, RORg inh)
Fc1ccc(N2CCN(Cc3ncc(-c4ccccc4)o3)CC2)cc1	none (no result: TDP1 cell CPT, ELG1 repair inh, VP16 counter, DT40 TDP1 no CPT, RORg inh)
CN1CCN(C(=S)NC(=O)/C=C/c2cccc3ccccc23)CC1	VP16 counter 3.16µM, RORg inh 1µM
S=C(NCc1ccncc1)Nc1ccc(Br)cc1	ELG1 repair inh inconclusive, DT40 TDP1 no CPT inconclusive, ALOX12 inh inconclusive
Cc1c(C(O)CN2CCN(Cc3ccc4c(c3)OCO4)CC2)c2ccccc2n1C (configuration not stated)	TDP1 cell CPT inconclusive, ELG1 repair inh inconclusive, VP16 counter inconclusive, ALOX12 inh 45µM
Cc1ccccc1OCC(=O)NNC(=O)Cn1[nH]c(=O)c2ccccc2c1=O	TDP1 cell CPT 8.2µM, DT40 TDP1 no CPT inconclusive (no result: VP16 counter, RORg inh)
CC1=NN(C(N)=S)C(=O)C1N=Nc1ccccc1Cl (configuration not stated)	TDP1 cell CPT 5.8µM, ELG1 repair inh inconclusive, VP16 counter 1µM, DT40 TDP1 no CPT 2.9µM, RORg inh 0.63µM
COc1ccc2c(c1)O/C(=C\c1ccc(C(C)(C)C)cc1)C2=O	none (no result: TDP1 cell CPT, ELG1 repair inh, VP16 counter, DT40 TDP1 no CPT, RORg inh)
CC1=C(c2ccc(Cl)cc2)S(=O)(=O)N=C1N1CCN(c2cccc(C(F)(F)F)c2)CC1	TDP1 cell CPT 8.2µM, DT40 TDP1 no CPT 21µM, ALOX12 inh inconclusive (no result: ELG1 repair inh, VP16 counter, RORg inh)
COCCN1C(=O)[C@@H]2C[C@@H](CN2C(=O)C2CCOCC2)Oc2ccccc21	none (no result: TDP1 cell CPT, ELG1 repair inh, VP16 counter, DT40 TDP1 no CPT, RORg inh)
COc1cc(C=O)cc(Cl)c1OCc1ccc(C(=O)O)cc1	none (no result: TDP1 cell CPT, ELG1 repair inh, VP16 counter, DT40 TDP1 no CPT, RORg inh)
CCCOc1ccc(C2c3c(-c4c(C)cc(C)cc4O)n[nH]c3C(=O)N2CCO)cc1 (configuration not stated)	TDP1 cell CPT 20.6µM, DT40 TDP1 no CPT 23.1µM (no result: ELG1 repair inh, VP16 counter, RORg inh)
CCN1CCN(S(=O)(=O)c2ccc(S(=O)(=O)N(CC)Cc3ccccc3)cc2)CC1	TDP1 cell CPT inconclusive, DT40 TDP1 no CPT inconclusive, ALOX12 inh 1.4µM
Cc1ccc(C)c(Cn2c3ccccc3c3cnn(CC(=O)NC4CCCCCC4)c(=O)c32)c1	TDP1 cell CPT inconclusive, DT40 TDP1 no CPT 13µM (no result: ELG1 repair inh, VP16 counter, RORg inh)
COc1ccc(C(=O)COC(=O)CCS(=O)(=O)c2ccc(C)cc2)c(OC)c1	none (no result: VP16 counter, RORg inh)
O=C1c2[nH]nc(-c3ccccc3O)c2C(c2ccccc2F)N1Cc1cccnc1 (configuration not stated)	TDP1 cell CPT inconclusive, DT40 TDP1 no CPT inconclusive (no result: ELG1 repair inh, VP16 counter, RORg inh)
CCOCCn1c(=O)[nH]c2cc(C(=O)N(C)Cc3cnn(C)c3)ccc21	none (no result: TDP1 cell CPT, ELG1 repair inh, VP16 counter, DT40 TDP1 no CPT, RORg inh)
CCN(Cc1nc2cc(Cl)ccc2c(=O)[nH]1)C(=O)COc1ccccc1Cc1ccccc1	TDP1 cell CPT inconclusive, DT40 TDP1 no CPT inconclusive (no result: VP16 counter, RORg inh)
Cc1ccc(Cl)cc1N1CCN(CCCNC(=O)C2COc3ccccc3C2)CC1 (configuration not stated)	TDP1 cell CPT 3.3µM, DT40 TDP1 no CPT 3.7µM (no result: ELG1 repair inh, VP16 counter, RORg inh)
O=C(NC(c1ccccc1)c1cc2ccccc2o1)C1CC1 (configuration not stated)	none (no result: TDP1 cell CPT, ELG1 repair inh, VP16 counter, DT40 TDP1 no CPT, RORg inh)
CCCCCCCN1CCC(=O)N([C@H](CO)Cc2ccccc2)CC1	TDP1 cell CPT 21µM, DT40 TDP1 no CPT 13µM
O=C(Nc1cccs1)NC1CCCC1	ALOX12 inh inconclusive
O=C(Nc1cccc(Cl)c1N1CCCC1)c1cccc(-c2cc3ccccc3oc2=O)c1	TDP1 cell CPT 18.4µM, DT40 TDP1 no CPT inconclusive
O=C(OCn1ncc(Cl)c(Cl)c1=O)c1cccc(C(F)(F)F)c1	TDP1 cell CPT inconclusive, ELG1 repair inh inconclusive, DT40 TDP1 no CPT 3.26µM (no result: ALOX12 inh)
CCOC(=O)c1c(C)nc2sc3c(=O)[nH]cnc3c2c1-c1ccc(OC)cc1	ELG1 repair inh 21µM, DT40 TDP1 no CPT inconclusive
CC(C)[C@@H](C(=O)N1CCN(Cc2ccc3c(c2)OCO3)CC1)n1nnc2ccccc2c1=O	TDP1 cell CPT 21µM, DT40 TDP1 no CPT 13µM
NC(=O)[C@@H]1CCCN1CC[C@H]1CN(C(=O)C2CCCC2)CC[C@H]1CC(=O)O	none (no result: TDP1 cell CPT, ELG1 repair inh, VP16 counter, DT40 TDP1 no CPT, RORg inh)
COC(=O)c1ccc(COc2ccc3c(c2)CCC3)o1	ELG1 repair inh inconclusive

Assay outcomes from PubChem.
